The supplement of paper PMC11732987, “Enantioselective OTUD7B fragment discovery through chemoproteomics screening and high-throughput optimisation” (Communications Chemistry, 2025)

Columns and labels:
Assay in all cases: log2 ratio of Biotin-Ahx-Ub-VS probe labelling (fragment/DMSO); higher = less target engagement (more negative = stronger competition), active = hit call of the paper (q ≤ 0.05, log2 ratio ≤ -1)
Settings in all cases: compound concentration: 200 uM; treatment time: 3 h
ALG13 = biological target: T1, ALG13 (UniProt Q9NP73)
T1 sequence (whole entry): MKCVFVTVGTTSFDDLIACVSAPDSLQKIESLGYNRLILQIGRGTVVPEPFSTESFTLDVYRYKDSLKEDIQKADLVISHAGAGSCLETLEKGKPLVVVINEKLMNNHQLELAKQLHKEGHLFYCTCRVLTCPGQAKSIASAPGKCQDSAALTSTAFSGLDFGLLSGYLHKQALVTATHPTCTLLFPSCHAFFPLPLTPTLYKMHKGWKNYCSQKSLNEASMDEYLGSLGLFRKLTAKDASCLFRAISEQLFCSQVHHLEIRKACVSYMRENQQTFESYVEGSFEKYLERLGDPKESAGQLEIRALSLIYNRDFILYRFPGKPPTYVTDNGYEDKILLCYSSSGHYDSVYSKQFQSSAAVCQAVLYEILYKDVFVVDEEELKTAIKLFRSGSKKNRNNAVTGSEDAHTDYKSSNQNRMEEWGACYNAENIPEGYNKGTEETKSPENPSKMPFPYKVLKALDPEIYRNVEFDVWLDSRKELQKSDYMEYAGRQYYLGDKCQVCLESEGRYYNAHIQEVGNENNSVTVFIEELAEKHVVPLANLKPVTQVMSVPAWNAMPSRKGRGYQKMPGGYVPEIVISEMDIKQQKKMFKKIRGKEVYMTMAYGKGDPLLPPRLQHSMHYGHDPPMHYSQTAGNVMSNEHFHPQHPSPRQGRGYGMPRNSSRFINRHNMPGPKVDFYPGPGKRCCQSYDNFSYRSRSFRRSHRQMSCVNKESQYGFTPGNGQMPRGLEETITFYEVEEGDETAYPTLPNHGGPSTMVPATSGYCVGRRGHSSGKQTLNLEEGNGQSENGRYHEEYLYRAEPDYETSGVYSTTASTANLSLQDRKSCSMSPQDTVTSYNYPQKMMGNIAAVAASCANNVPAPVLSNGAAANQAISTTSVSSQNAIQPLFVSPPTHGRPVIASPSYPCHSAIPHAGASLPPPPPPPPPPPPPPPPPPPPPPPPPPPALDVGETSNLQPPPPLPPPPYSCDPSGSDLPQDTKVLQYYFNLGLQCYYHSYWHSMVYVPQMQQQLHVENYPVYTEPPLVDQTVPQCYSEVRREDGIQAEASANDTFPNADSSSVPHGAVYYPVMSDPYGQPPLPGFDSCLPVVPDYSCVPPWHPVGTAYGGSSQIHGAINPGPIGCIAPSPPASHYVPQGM
Outline: (§1)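 Triplicate samples of HEK293T lysate, 495 µg each, received fragment at 200 µM or vehicle for 3 h, followed by Biotin-Ahx-Ub-VS (0.5 µM final) for 1 h. After NeutrAvidin enrichment of labelled DUBs and LysC/trypsin digestion, peptides were run by diaPASEF LC-MS/MS. The values are average log2 fragment/vehicle ratios from global-median-normalised Spectronaut label-free quantities, tested by unpaired t-test on proteins having ≥2 unique peptides.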

ATXN3 = ATXN3 (UniProt P54252)
Outline: as §1

BAP1 = biological target: T2, BAP1 (UniProt Q92560)
T2 sequence (whole entry): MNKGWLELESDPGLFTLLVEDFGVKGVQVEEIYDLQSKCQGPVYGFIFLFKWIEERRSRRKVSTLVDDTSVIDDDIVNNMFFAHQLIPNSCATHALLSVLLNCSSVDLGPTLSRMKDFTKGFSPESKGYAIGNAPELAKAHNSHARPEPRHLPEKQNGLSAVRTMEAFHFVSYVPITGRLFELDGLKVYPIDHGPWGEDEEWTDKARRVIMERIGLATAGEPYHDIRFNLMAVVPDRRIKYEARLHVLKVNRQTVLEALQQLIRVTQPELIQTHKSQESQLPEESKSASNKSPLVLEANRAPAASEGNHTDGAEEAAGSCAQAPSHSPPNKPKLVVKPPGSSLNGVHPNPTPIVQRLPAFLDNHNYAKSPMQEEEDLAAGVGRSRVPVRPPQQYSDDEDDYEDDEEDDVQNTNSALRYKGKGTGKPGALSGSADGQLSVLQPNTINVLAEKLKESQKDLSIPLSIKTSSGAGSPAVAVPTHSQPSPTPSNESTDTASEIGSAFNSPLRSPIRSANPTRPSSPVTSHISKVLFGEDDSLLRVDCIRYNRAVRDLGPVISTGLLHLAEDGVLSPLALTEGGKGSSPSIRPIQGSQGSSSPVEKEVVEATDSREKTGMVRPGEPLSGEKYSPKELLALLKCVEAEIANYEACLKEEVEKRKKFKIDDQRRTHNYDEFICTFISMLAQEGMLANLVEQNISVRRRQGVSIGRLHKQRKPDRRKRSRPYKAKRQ
Outline: as §1

EIF3F = EIF3F (UniProt O00303)
Outline: as §1

EIF3H = EIF3H (UniProt O15372)
Outline: as §1

FAM105A = biological target: T3, FAM105A (UniProt Q9NUU6)
T3 sequence (whole entry): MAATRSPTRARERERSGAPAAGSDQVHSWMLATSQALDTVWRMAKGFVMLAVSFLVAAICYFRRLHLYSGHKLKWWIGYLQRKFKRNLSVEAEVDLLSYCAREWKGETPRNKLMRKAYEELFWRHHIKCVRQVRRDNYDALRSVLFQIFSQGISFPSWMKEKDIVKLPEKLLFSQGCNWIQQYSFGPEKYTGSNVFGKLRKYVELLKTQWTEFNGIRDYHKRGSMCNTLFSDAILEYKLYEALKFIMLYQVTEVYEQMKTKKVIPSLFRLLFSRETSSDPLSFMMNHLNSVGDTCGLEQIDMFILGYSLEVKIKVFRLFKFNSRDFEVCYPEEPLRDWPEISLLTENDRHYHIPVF
Outline: as §1

OTUB1 = OTUB1 (UniProt Q96FW1)
Outline: as §1

OTUD4 = biological target: T4, OTUD4 (UniProt Q01804)
T4 sequence (whole entry): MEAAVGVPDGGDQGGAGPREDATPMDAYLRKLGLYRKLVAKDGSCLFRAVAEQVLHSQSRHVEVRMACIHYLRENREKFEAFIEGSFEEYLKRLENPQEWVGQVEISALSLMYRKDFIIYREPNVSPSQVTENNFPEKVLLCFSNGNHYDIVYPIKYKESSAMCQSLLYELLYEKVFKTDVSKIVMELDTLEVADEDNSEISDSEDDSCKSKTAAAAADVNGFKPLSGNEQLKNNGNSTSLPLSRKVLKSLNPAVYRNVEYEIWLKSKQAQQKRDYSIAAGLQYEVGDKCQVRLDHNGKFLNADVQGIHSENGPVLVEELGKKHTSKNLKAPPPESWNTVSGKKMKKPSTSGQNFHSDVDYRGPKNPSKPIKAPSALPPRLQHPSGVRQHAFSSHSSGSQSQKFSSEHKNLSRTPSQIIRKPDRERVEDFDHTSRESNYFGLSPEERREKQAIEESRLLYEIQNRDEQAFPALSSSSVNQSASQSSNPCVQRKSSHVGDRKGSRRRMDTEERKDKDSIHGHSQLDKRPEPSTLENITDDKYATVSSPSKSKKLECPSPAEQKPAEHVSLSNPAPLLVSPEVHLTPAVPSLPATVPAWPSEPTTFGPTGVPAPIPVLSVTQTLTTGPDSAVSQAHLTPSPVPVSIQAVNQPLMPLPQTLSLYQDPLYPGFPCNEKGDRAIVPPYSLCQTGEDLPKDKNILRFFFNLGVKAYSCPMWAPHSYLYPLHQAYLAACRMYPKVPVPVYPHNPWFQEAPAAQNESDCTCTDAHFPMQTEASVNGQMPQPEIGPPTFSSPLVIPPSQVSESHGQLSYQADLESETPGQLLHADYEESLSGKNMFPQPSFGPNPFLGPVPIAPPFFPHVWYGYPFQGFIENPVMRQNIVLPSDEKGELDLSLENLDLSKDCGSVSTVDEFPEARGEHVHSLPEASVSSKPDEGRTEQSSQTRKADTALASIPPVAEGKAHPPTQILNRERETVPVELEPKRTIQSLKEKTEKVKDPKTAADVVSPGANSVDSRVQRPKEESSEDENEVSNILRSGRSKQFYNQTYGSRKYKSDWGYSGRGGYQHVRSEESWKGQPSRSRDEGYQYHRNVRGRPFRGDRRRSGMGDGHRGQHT
Outline: as §1

OTUD5 = biological target: T5, OTUD5 (UniProt Q96G74)
T5 sequence (whole entry): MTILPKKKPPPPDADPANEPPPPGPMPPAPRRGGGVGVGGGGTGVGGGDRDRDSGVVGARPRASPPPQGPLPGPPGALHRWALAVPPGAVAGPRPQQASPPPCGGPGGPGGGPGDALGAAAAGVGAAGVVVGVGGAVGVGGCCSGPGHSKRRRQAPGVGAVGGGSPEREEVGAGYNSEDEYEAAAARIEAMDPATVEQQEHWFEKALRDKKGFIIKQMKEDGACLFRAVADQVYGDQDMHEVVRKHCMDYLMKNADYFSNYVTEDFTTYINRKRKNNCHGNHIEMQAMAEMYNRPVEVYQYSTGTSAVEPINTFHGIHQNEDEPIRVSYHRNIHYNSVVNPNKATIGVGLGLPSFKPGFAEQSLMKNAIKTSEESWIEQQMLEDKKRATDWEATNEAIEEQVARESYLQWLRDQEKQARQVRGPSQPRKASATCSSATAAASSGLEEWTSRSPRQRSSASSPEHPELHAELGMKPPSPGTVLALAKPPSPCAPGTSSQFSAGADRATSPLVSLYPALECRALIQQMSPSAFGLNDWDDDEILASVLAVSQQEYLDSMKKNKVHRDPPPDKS
Outline: as §1

Measured: log2 ratio of Biotin-Ahx-Ub-VS probe labelling

EIF3F, sequence (O00303 whole entry): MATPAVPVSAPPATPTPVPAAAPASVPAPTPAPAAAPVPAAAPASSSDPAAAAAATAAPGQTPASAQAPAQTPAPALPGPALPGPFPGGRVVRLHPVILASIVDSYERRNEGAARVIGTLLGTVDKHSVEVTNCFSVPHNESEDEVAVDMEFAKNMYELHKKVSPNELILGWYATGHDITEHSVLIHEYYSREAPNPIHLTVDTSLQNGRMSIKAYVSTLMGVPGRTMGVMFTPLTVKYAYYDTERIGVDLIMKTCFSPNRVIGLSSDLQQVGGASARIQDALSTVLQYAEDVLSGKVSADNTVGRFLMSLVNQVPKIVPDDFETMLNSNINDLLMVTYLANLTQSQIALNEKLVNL
ATXN3, sequence (P54252 whole entry): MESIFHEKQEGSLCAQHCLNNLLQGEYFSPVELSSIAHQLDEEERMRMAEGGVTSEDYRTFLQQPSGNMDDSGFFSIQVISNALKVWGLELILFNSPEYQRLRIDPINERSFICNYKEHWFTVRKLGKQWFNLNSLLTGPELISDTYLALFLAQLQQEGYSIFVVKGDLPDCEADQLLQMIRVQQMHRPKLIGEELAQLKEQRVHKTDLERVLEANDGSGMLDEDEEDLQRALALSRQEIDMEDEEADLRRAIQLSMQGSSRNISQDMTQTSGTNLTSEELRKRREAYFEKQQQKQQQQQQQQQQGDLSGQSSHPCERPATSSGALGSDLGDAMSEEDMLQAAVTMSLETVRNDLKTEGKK
EIF3H, sequence (O15372 whole entry): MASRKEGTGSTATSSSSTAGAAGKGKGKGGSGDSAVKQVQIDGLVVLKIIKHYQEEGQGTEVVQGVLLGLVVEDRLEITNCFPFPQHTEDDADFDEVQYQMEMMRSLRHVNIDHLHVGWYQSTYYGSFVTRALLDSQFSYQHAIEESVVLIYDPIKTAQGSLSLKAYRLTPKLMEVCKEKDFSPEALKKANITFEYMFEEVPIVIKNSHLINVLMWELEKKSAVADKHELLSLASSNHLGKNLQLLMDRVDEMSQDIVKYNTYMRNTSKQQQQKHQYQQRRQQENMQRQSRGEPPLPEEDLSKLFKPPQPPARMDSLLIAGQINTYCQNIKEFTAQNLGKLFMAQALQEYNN
OTUB1, sequence (Q96FW1 whole entry): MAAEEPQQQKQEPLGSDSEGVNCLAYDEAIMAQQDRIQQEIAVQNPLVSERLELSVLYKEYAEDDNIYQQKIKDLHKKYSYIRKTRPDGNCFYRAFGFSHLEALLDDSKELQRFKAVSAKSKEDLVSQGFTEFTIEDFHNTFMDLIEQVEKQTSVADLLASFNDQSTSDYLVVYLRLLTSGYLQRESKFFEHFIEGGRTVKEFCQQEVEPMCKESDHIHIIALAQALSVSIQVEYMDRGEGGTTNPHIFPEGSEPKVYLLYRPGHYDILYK

O=C(CCl)N1CC=C(c2c[nH]c3ccccc23)CC1
active: ATXN3 -1.2 | BAP1 -1.95 | OTUD5 -1.27
inactive: ALG13 -0.249 | EIF3F -0.308 | EIF3H 0.184 | FAM105A -0.087 | OTUB1 -0.218 | OTUD4 -0.412
